Holding throughout (format): functional
The subject of assay [1] is Plasmodium falciparum. In words: GSK_TCMDC: Inhibition of Plasmodium falciparum 3D7 in whole red blood cells, using parasite LDH activity as an index of growth. Test compounds present at 2uM.
In assay [2] the test system is Plasmodium falciparum. In words: GSK_TCMDC: Inhibition of Plasmodium falciparum Dd2 in whole red blood cells, using parasite LDH activity as an index of growth. Test compounds present at 2uM.
The next assay deals with HepG2. As to the kind of experiment: GSK_TCMDC: Percent inhibition of human HepG2 cell line. Test compounds present at 10uM.

Experimental findings from ChEMBL document CHEMBL1157539, “Thousands of chemical starting points for antimalarial lead identification” (Nature, 2010) are described below.

The Inhibition is the drop in the measured response relative to a control, in per cent. Read a high Inhibition as strong suppression.

For `CC(C)c1ccc(NC(=O)c2cccc(CN3CCCN(Cc4cccc(C#N)c4)CC3)c2)cc1.O=C(O)C(F)(F)F`, the results for the Inhibition with Plasmodium falciparum [1], in the assay with Plasmodium falciparum [2] and in the assay on HepG2 were 93%, 15% and 48%, respectively.
Take `Cn1c(Nc2nnc(C3CC3)s2)nc2cc(Nc3ccnc(Nc4cccc(CS(C)(=O)=O)c4)n3)ccc21`: the Inhibition in the assay with Plasmodium falciparum [1] worked out at 97%; with Plasmodium falciparum [2], 83%; in the assay on HepG2, 0%.
The matching figures for `NC1=NC(c2ccccc2)(c2ccccc2)C(=O)N1C1CCCCC1.O=CO`: 100%, 87% and 13%.
The matching figures for `Cc1cc2nc(-c3ccc(OCC(=O)NCc4cccc(C(F)(F)F)c4)cc3)[nH]c2cc1C`: 94%, 1% and 4%.
As for `O=C(Nc1ccc(Br)cc1)c1cc(Br)ccc1NS(=O)(=O)c1ccc(C(F)(F)F)cc1`, the results for the Inhibition in the assay on Plasmodium falciparum [1], in the assay with Plasmodium falciparum [2] and with HepG2 were 100%, 56% and 53%, respectively.
The matching figures for `O=C(/C=C/c1ccc(Cl)c(Cl)c1)N1CCC(CCCN2CCC(c3c[nH]c4ccccc34)CC2)CC1`: 100%, 45% and 44%.
The matching figures for `O=C(Nc1ccc(OC2CCN(Cc3ccsc3)C2)c(Cl)c1)c1cccs1.O=C(O)C(F)(F)F` (configuration not stated): 91%, 87% and 0%.
As to `CCCN(CCC)S(=O)(=O)c1ccc(C(=O)Nc2nc3ccc(-c4cc(=O)[nH]c(Nc5ccccc5Cl)n4)cc3[nH]2)cc1`, the Inhibition with Plasmodium falciparum [1] stood at 100%; in the assay with Plasmodium falciparum [2], 98%; in the assay with HepG2, 1%.
`COc1cc(-n2cnc3cc(-c4ccc([N+](=O)[O-])cc4)sc3c2=O)ccc1OCCN1CCCC1.O=C(O)C(F)(F)F`: the Inhibition was found to be 97% in the assay with Plasmodium falciparum [1], 79% in the assay on Plasmodium falciparum [2] and 44% with HepG2.
Regarding `CC(C)N(Cc1ccc(-c2ccc(C(F)(F)F)cc2)cc1)C(=O)Cn1c(CCc2cccc(F)c2F)cc(=O)c2ccc(CCCN3CCCCC3)cc21.O=C(O)C(O)C(O)C(=O)O`, the figures for the Inhibition with Plasmodium falciparum [1], with Plasmodium falciparum [2] and in the assay on HepG2 were 100%, 82% and 99%, respectively.
Regarding `C=Cc1c(C2CCN(CCCCNC(=O)c3ccc(-c4ccc(C#N)cc4)cc3)CC2)ccc2c1CCCC2`, the Inhibition came to 94% with Plasmodium falciparum [1], 75% with Plasmodium falciparum [2] and 75% in the assay on HepG2.
`COCCN1CCC(N(Cc2ccc(-c3ccc(C(F)(F)F)cc3)cc2)C(=O)Cn2c(CCc3cccc(F)c3F)cc(=O)c3c2CCC3)CC1.O=C(O)C(O)C(O)C(=O)O`: the Inhibition with Plasmodium falciparum [1] is given as 85%; in the assay on Plasmodium falciparum [2], 48%; in the assay on HepG2, 31%.
Regarding `CC1CCCN1Cc1ccc(-c2ccc3c(=O)cc(CCc4cccc(F)c4F)n(CC(=O)N(C)Cc4ccc(-c5ccc(C(F)(F)F)cc5)cc4)c3n2)cc1.O=C(O)C(O)C(O)C(=O)O` (configuration not stated), the Inhibition is 100% in the assay with Plasmodium falciparum [1], 91% in the assay with Plasmodium falciparum [2] and 0% in the assay with HepG2.
The matching figures for `Cc1ccc(NC(=O)c2ccc3ncccc3c2)cc1OC1CCN(C(C)C)C1.O=C(O)C(F)(F)F` (configuration not stated): 95%, 37% and 12%.
As to `CC(O)C(C)(CO)NCc1ccc2c3c(cccc13)-c1ccccc1-2.Cl` (configuration not stated), the values for the Inhibition in the assay on Plasmodium falciparum [1], in the assay on Plasmodium falciparum [2] and with HepG2 were 95%, 85% and 81%, respectively.
The matching figures for `COc1cc(CNC[C@@H](O)[C@H](Cc2ccccc2)NC(=O)c2cc(C3CCCC3)cc(N3CCCCS3(=O)=O)c2)cc(OC)c1.Cl`: 98%, 96% and 16%.
`CN(C)c1ccc2nc(N)nc(N)c2c1Cl.Cl`: the values for the Inhibition with Plasmodium falciparum [1], with Plasmodium falciparum [2] and in the assay on HepG2 were 98%, 0% and 68%, respectively.
The matching figures for `CC1CCN(c2nc(C(=O)Nc3cccc4c3CCCC4)c(C(C)C)s2)CC1.O=C(O)C(F)(F)F`: 96%, 49% and 14%.
Consider `OC1(C(F)(F)F)CC(c2ccccc2)=NN1c1nncc(-c2ccccc2)n1` (configuration not stated), for which the values for the Inhibition in the assay with Plasmodium falciparum [1], in the assay with Plasmodium falciparum [2] and in the assay with HepG2 were 99%, 3% and 0%, respectively.
Take `CS(=O)(=O)c1cccc(-c2cnc3[nH]cc(-c4ccc(C(=O)O)cc4)c3c2)c1`: the Inhibition in the assay on Plasmodium falciparum [1] came to 99%; with Plasmodium falciparum [2] it was 100%; in the assay on HepG2, 6%.
Take `COc1ccc(C2CCN(CCCCNC(=O)c3ccc(NC(=O)c4ccc(Cl)cc4)cc3)CC2)c(C)c1.Cl`: the Inhibition is 98% in the assay with Plasmodium falciparum [1], 35% in the assay on Plasmodium falciparum [2] and 22% with HepG2.
On to `Cc1ccc(Nc2ccnc3cc(-c4nccs4)ccc23)cc1C(O)c1ccccc1.Cl` (configuration not stated), for which the figures for the Inhibition with Plasmodium falciparum [1], in the assay with Plasmodium falciparum [2] and in the assay with HepG2 were 85%, 83% and 23%, respectively.
The matching figures for `Cc1ccc2nc(N(CCCn3ccnc3)C(=O)C=Cc3cccs3)sc2c1.Cl`: 100%, 57% and 22%.
The matching figures for `Cn1c(-c2ccccc2)cc2c3c(=O)cc(C(F)(F)F)[nH]c3ccc21`: 95%, 49% and 21%.
In the case of `CC(NCC(O)Cn1c2ccccc2c2ccccc21)c1ccccc1.O=C(O)c1ccccc1` (configuration not stated), the Inhibition is 96% in the assay on Plasmodium falciparum [1], 85% in the assay on Plasmodium falciparum [2] and 37% with HepG2.
The matching figures for `Cc1nc(-c2cccc(Nc3nccc(NCC(O)c4ccccc4C)n3)c2)cs1` (configuration not stated): 92%, 14% and 38%.
The matching figures for `CCCN(CCC)S(=O)(=O)c1ccc(C(=O)N2CCC(C(=O)OCC)CC2)cc1`: 98%, 41% and 26%.
`Cc1cnc(CN(Cc2ccc(-c3ccc(CNCCc4ccc(S(C)(=O)=O)cc4)cn3)cc2)C(=O)c2nn(-c3ccccc3)nc2C)cn1.O=C(O)C(F)(F)F`: the figures for the Inhibition with Plasmodium falciparum [1], in the assay with Plasmodium falciparum [2] and in the assay on HepG2 were 84%, 21% and 11%, respectively.
In the case of `O=C(/C=C/c1ccc(Cl)cc1)NCCCCCN1CCCN(C(=O)Nc2ccc(Cl)c(C(F)(F)F)c2)CC1`, the Inhibition in the assay on Plasmodium falciparum [1] is 95%; in the assay with Plasmodium falciparum [2], 1%; in the assay with HepG2, 54%.
